According to the supplement of paper PMC8728848:
Only a selection was taken, and the strongest signals are over-represented in it overall.

Tests used:
Experiment in all cases: glycan array binding signal (z-score within array); higher = stronger binding
Conditions in all cases: glycan notation: IUPAC condensed, linker removed
[1] = biological target: GlcNAc(b1-6)Gal(b1-4)GlcNAc
Summary of the method: (§1)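 From the Consortium for Functional Glycomics database, 3228 arrays were curated, keeping only those whose protein sequence was available. Binding is given as a within-array Z-score averaged across arrays sharing a protein sequence and across linkers. Negative Z-scores can be read as non-binding.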

[2] = biological target: Kdn(a2-3)Gal(b1-4)[Fuc(a1-3)]GlcNAc
Summary of the method: as §1

Kdn(a2-6)Gal(b1-4)GlcNAc = biological target: Kdn(a2-6)Gal(b1-4)GlcNAc
Summary of the method: as §1

[3] = biological target: Man(a1-2)Man(a1-3)[Man(a1-6)]Man(a1-6)[Man(a1-2)Man(a1-3)]Man(b1-4)GlcNAc(b1-4)GlcNAc
Summary of the method: as §1

[4] = biological target: Man(a1-2)Man(a1-6)[Man(a1-3)]Man(a1-6)[Man(a1-2)Man(a1-2)Man(a1-3)]Man(b1-4)GlcNAc(b1-4)GlcNAc
Summary of the method: as §1

Man(a1-6)Man = biological target: Man(a1-6)Man
Summary of the method: as §1

[5] = biological target: Neu5Ac(a2-3)Gal(b1-3)GalNAc
Summary of the method: as §1

[6] = biological target: Neu5Ac(a2-3)Gal(b1-4)GlcNAc(b1-3)Gal(b1-4)GlcNAc(b1-3)Gal(b1-4)GlcNAc(b1-2)Man(a1-3)[Neu5Ac(a2-3)Gal(b1-4)GlcNAc(b1-3)Gal(b1-4)GlcNAc(b1-3)Gal(b1-4)GlcNAc(b1-2)Man(a1-6)]GalNAc
Summary of the method: as §1

[7] = biological target: Neu5Ac(a2-3)Gal(b1-4)GlcNAc(b1-6)[Gal(b1-3)]GalNAc
Summary of the method: as §1

[8] = biological target: Neu5Ac(a2-3)Gal(b1-4)GlcNAc(b1-6)[Neu5Ac(a2-3)Gal(b1-3)]GalNAc
Summary of the method: as §1

Neu5Ac(a2-6)Gal = biological target: Neu5Ac(a2-6)Gal
Summary of the method: as §1

[9] = biological target: Neu5Ac(a2-6)Gal(b1-4)GlcNAc(b1-2)Man(a1-3)[Gal(b1-4)GlcNAc(b1-2)Man(a1-6)]Man(b1-4)GlcNAc(b1-4)GlcNAc
Summary of the method: as §1

[10] = biological target: Neu5Ac(a2-6)Gal(b1-4)GlcNAc(b1-2)Man(a1-6)[Gal(b1-4)GlcNAc(b1-2)Man(a1-3)]Man(b1-4)GlcNAc(b1-4)GlcNAc
Summary of the method: as §1

[11] = biological target: Neu5Ac(a2-6)Gal(b1-4)GlcNAc(b1-3)GalNAc
Summary of the method: as §1

[12] = biological target: Neu5Gc(a2-3)Gal(b1-4)[Fuc(a1-3)]GlcNAc
Summary of the method: as §1

B1: AT5G17240(42) (Arabidopsis thaliana), Q6NQJ8 (protein)
chain: MDLEHQTMETFLRWAAEIGISDSIDSSRFRDSCLGHSLSVSDFPDAGGRGLGAARELKKGELVLKVPRKALMTTESIIAKDLKLSDAVNLHNSLSSTQILSVCLLYEMSKEKKSFWYPYLFHIPRDYDLLATFGNFEKQALQVEDAVWATEKATAKCQSEWKEAGSLMKELELKPKFRSFQAWLWASATISSRTLHVPWDSAGCLCPVGDLFNYDAPGDYSNTPQGPESANNVEEAGLVVETHSERLTDGGFEEDVNAYCLYARRNYQLGEQVLLCYGTYTNLELLEHYGFMLEENSNDKVFIPLETSLFSLASSWPKDSLYIHQDGKLSFALISTLRLWLIPQSQRDKSVMRLVYAGSQISVKNEILVMKWMSEKCGSVLRDLPTSVTEDTVLLHNIDKLQDPELRLEQKETEAFGSEVRAFLDANCLWDVTVLSGKPIEFSRKTSRMLSKWRWSVQWRLSYKRTLADCISYCNEKMNNLLGTQDRLRDL
[1]
  glycan array binding signal (z-score): 1.88
[2]
  glycan array binding signal (z-score): -0.336
Kdn(a2-6)Gal(b1-4)GlcNAc
  glycan array binding signal (z-score): -0.164
[3]
  glycan array binding signal (z-score): 0.607
[4]
  glycan array binding signal (z-score): -0.172
Man(a1-6)Man
  glycan array binding signal (z-score): 0.232
[5]
  glycan array binding signal (z-score): -0.438
[6]
  glycan array binding signal (z-score): 2.21
[7]
  glycan array binding signal (z-score): -0.303
[8]
  glycan array binding signal (z-score): -0.407
Neu5Ac(a2-6)Gal
  glycan array binding signal (z-score): 0.474
[9]
  glycan array binding signal (z-score): -0.171
[10]
  glycan array binding signal (z-score): -0.325
[11]
  glycan array binding signal (z-score): -0.543
[12]
  glycan array binding signal (z-score): -0.299
